# According to the supplement of paper PMC10105736:
# Values without a mark were called inactive.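 Rule for the calls: active = MAPPIT score above the 99th percentile of random reference set scores in the same batch; inactive = at or below it.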
# B1: meigo (protein)
# chain: MNLPERSRFVIYAVGIFVCYFLYGIVQEKLTRGRYGEEVQTDGSVGERFTYALALVWVQCLCNYVFAKVLLTIRPQKEDTTNAGSYVACSLTYLLAMVSTNMAMRWVPYPTAVVGKSAKPIPVMILGVLIGRKSYSWTRYACVLTIVLGVILFMYKEGKVSNLPAETTLLGEVLLFLSLSMDGLTGAVQERIRAASAPSGQQMMRAMNFWSTLMLGVAMVFTGEAKEFMYFTIRHPEAWTHLSLIAVCGVLGQFFIFLMVASFGPLACSVVTTTRKFFTVLCSVLLFGNVLIARQWLGAVLVFAALFVDMLYGKKAPLATAKKPPVEGKLSEEKKLNS
# B2: Surf4 (protein)
# chain: MSIPNEYIAKTEDVAEQVIKRGKNVLPTVARLCLIATFFEDGLRMYIQWNEQREYMDMSWGCGKFLATVFVLVNLLGQLGGCGMVMARFKVDIAVGLLFFIVVLQTVAYSILWDFQFLLRNFALIGALLLVLAEARIEGRSLFAGVPSMGENKPKNFMQLAGRILLAFMFITLIRFELSVWQVIQDIIGSILMVLVVLGYKTKLSALILVALLTILNLYHNAWWTIPSYKPLRDFLKYDFFQTLSVIGGLLMIVSLGPGGVSMDEHKKKW
# B3: AdSS (protein)
# chain: MSASATNGTHYEQLHQGRTKMYKSKVDVVLGAQWGDEGKGKVVDMLASDVDIVCRCQGGNNAGHTVVANGTEFDFHLLPSGVVNEKCVSVIGNGVVIHLPSLFDEVLKNEAKGLQHLENRLIISDRAHLVFDFHQHVDGMQEAEKGGKSLGTTKKGIGPAYSSKATRNGIRVGELLGDFNLFSEKFKSIVATHVRLFPSINVDVEAELARYKDYADKVRPYVKDTICFLHTALRNGKTILVEGANAAMLDIDFGTYPYVTSSNCSIGGVLTGLGLPPQTIGEVIGVVKAYTTRVGDGPFPTEQLNDIGDLLQTRGFEVGVTTKRKRRCGWLDIPLLKYTSLVNGYTCICLTKLDILDTLPEIKVAVAYKKPNGEKLDHFPGTIAELGNIEVEYAVLPGWQTSTEEVRNFKELPENAQSYVRLLESELSVPVRWVGVGKGRESIINVH
# B4: CG2034 (protein)
# chain: MLSNLVVTKQKVVLVIDELNRERIAPKFIGSLLHEQGQGADTIKALPTGVSLKHVATFEALIDKYANNNTGSTTDSNSTGFNVILPTLADLLCYQTPAFIFGFLNRLRRSDNVRRVFLWASPQHLQDPHADYILAGCEYLAELVLRLESDKLLSLISRKPGGGVSNRRYSCEVSKTQFKVTPLDGGLPAGASPKQPSPEAEQTTEPASSTFKIELDEDEVLARNALTLPYERTSEPSEGNIIYTPDADDDFDEEDPDEDLCI
# B5: shrb (protein)
# chain: MSFFGKMFGGKKEVAPTTGEAIQKLRETENMLIKKQEFLEAKIEDELNIARKNASKNKRVALQALKKKKRLEKQLQQIDGTLSTIEMQREALESANTNTAVLTTMKNAADALKRAHQNMDVDKVHDMMDDIAEQQDVAREISDAISNPVAFGADLDDEDLERELDELEQENFDKEIIGIPEPTPTLPEAPTEDLPEKAKEKKKATTTTAVEDDDDPDMKQLLSWSN
# B6: RpS19b (protein)
# chain: MPGVTVKEIDQHVLTKNMAAFLKKSGKIFVPEQAVYMKTGKFKETAPTDDDWFYTRCASIMRHLYLRSPAGVGAFTKVYSGRKRNGVRPSKHCRSSDGCIRKALQALEAANMVERHPDGGRKLTPQGQRNLDRIANKIVAKQRERSAPVSMIITT
# B7: htl (protein)
# chain: MAAAWSWRASHSTITMTSGSLVVLFLLLSIWQPAVQVEGRRQMANSQEMIKDHLGARSQNKTPAITNNANQSSTSSADLDDGAADDDDNKADLPVNVSSKPYWRNPKKMSFLQTRPSGSLLTLNCHALGNPEPNITWYRNGTVDWTRGYGSLKRNRWTLTMEDLVPGDCGNYTCKVCNSLGCIRHDTQVIVSDRVNHKPILMTGPLNLTLVVNSTGSMHCKYLSDLTSKKAWIFVPCHGMTNCSNNRSIIAEDKDQLDFVNVRMEQEGWYTCVESNSLGQSNSTAYLRVVRSLHVLEAGVASGSLHSTSFVYIFVFGGLIFIFMTTLFVFYAIRKMKHEKVLKQRIETVHQWTKKVIIFKPEGGGDSSGSMDTMIMPVVRIQKQRTTVLQNGNEPAPFNEYEFPLDSNWELPRSHLVLGATLGEGAFGRVVMAEVNNAIVAVKMVKEGHTDDDIASLVREMEVMKIIGRHINIINLLGCCSQNGPLYVIVEYAPHGNLKDFLYKNRPFGRDQDRDSSQPPPSPPAHVITEKDLIKFAHQIARGMDYLASRRCIHRDLAARNVLVSDDYVLKIADFGLARDIQSTDYYRKNTNGRLPIKWMAPESLQEKFYDSKSDVWSYGILLWEIMTYGQQPYPTIMSAEELYTYLMSGQRMEKPAKCSMNIYILMRQCWHFNADDRPPFTEIVEYMDKLLQTKEDYLDVDIANLDTPPSTSDEEEDETDNLQKWCNY
# B8: Tpst (protein)
# chain: MRLPYRNKKVTLWVLFGIIVITMFLFKFTELRPTCLFKVDAANELSSQMVRVEKYLTDDNQRVYSYNREMPLIFIGGVPRSGTTLMRAMLDAHPDVRCGQETRVIPRILQLRSHWLKSEKESLRLQEAGITKEVMNSAIAQFCLEIIAKHGEPAPRLCNKDPLTLKMGSYVIELFPNAKFLFMVRDGRATVHSIISRKVTITGFDLSSYRQCMQKWNHAIEVMHEQCRDIGKDRCMMVYYEQLVLHPEEWMRKILKFLDVPWNDAVLHHEEFINKPNGVPLSKVERSSDQVIKPVNLEAMSKWVGQIPGDVVRDMADIAPMLSVLGYDPYANPPDYGKPDAWVQDNTSKLKANRMLWESKAKQVLQMSSSEDDNTNTIINNSNNKDNNNNQYTINKIIPEQHSRQRQHVQQQHLQQQQQQHLQQQQHQRQQQQQQREEESESEREAEPDREQQLLHQKPKDVITIKQLPLAGSNNNNINNNINNNNNNNNIMEDPMADT
# B9: grk (protein)
# chain: MMQIPFTRIFKVIFVLSTIVAVTDCCSSRILLLREHTLKIVQHQHSHMHEHAHELQQQIQETAVELLNRLELQRKQLEASAQEEADQLHPDTDPNPDSGGQLPNADDSIAADPEQDGIILGSSTDTWLASESSTPITDSETVTTPETVTHTGEPPPDPSSSSTPDSTTPSPNDKETEIQMLPCSEAYNTSFCLNGGHCFQHPMVNNTVFHSCLCVNDYDGERCAYKSWNGDYIYSPPTAQRKVRMAHIVFSFPVLLMLSSLYVLFAAVFMLRNVPDYRRKQQQLHLHKQRFFVRC
# B10: CG7639 (protein)
# chain: MPKSGRDGGASKDSKYDLSKISARVDRVNVSGLLRTHNDYVMRAADGLFKASNFQDLMLEAMSTKSYLHELGIFKDVSVHIDVSRGADASPQGYEVTFKGNEMSRMMGSAGTEIGQNEGSLRTELTIPNILGRGENISLQGSYSSTRANDLQLKFWKPFFHTRFKENRPEMSFSIFRQTDRFDISSFQTTNIGYLVDFSAHTMVGVDLTHSLQYENAIRDVGLLNKSVPFAIRDHCGPKLASLLRYSVVYDNRDGNVFPTRGIYLKSVNEYCGLGGNVAYTSSTAHGELNVPLFAGLVAQFCARVGVVKETKNTTQLPISSLFYCGGPLTLRGFKFGGAGPVVESTPIGAQSFWCTGAHLWAPLPFAGVFKNLASHFRMHFFYNIGNNNSFSTENMRSAFGMGLAVKLAERARIELNYCVPVRHQDTDRILNGFQFGIGYEFV
# B11: RpS3 (protein)
# chain: MNANLPISKKRKFVSDGIFKAELNEFLTRELAEDGYSGVEVRVTPSRTEIIIMATKTQQVLGEKGRRIRELTAMVQKRFNFETGRIELYAEKVAARGLCAIAQAESLRYKLTGGLAVRRACYGVLRYIMESGAKGCEVVVSGKLRGQRAKSMKFVDGLMIHSGDPCNDYVETATRHVLLRQGVLGIKVKVMLPYDPKNKIGPKKPLPDNVSVVEPKEEKIYETPETEYKIPPPSKPLDDLSEAKVL
# B12: CG3792 (protein)
# chain: MTDLIRQGALFLMSEKCYDNYFLYHNFLDVPCFKALLSKGLGLAIIAGSVLVKVPQVLKILNSKSGEGINIVGVVLDLLAISFHLSYNFMHGYPFSAWGDSTFLAIQTVTIAVLVLFFNGRKAQSGLFLVGYVVLMYVLNSGLTPMSVLFTIQSCNIPILLVGKLSQAYTNYQAGSTGQLSAATVIMMFAGSVARIFTSIQETGDFMIILTFIASTFANSVILGQLIYYWNKPAGVKVKDSKAKKPKTKKDD
# B13: Vha26 (protein)
# chain: MALSDADVQKQIKHMMAFIEQEANEKAEEIDAKAEEEFNIEKGRLVQQQRLKIMEYYEKKEKQVELQKKIQSSNMLNQARLKVLKVREDHVSSVLDDARKRLGEVTKNQSEYETVLTKLIVQGLFQIMEPKVILRCREVDVPLVRNVLPAAVEQYKAQINQNVELFIDEKDFLSADTCGGVELLALNGRIKVPNTLESRLDLISQQLVPEIRNALFGRNVNRKFTD
# B14: Mlp84B (protein)
# chain: MPSFQPIEAPKCPRCGKSVYAAEERLAGGYVFHKNCFKCGMCNKSLDSTNCTEHERELYCKTCHGRKFGPKGYGFGTGAGTLSMDNGSQFLRENGDVPSVRNGARLEPRAIARAPEGEGCPRCGGYVYAAEQMLARGRSWHKECFKCGTCKKGLDSILCCEAPDKNIYCKGCYAKKFGPKGYGYGQGGGALQSDCYAHDDGAPQIRAAIDVDKIQARPGEGCPRCGGVVYAAEQKLSKGREWHKKCFNCKDCHKTLDSINASDGPDRDVYCRTCYGKKWGPHGYGFACGSGFLQTDGLTEDQISANRPFYNPDTTSIKARDGEGCPRCGGAVFAAEQQLSKGKVWHKKCYNCADCHRPLDSVLACDGPDGDIHCRACYGKLFGPKGFGYGHAPTLVSTSGESTIQFPDGRPLAGPKTSGGCPRCGFAVFAAEQMISKTRIWHKRCFYCSDCRKSLDSTNLNDGPDGDIYCRACYGRNFGPKGVGYGLGAGALTTF
# B15: Coa8 (protein)
# chain: MNKCFRCQPRISLFQFSLPRCYAAVQPGCPPPQEKPVVGLPHKPDPKTVKCDYIGPPDAQSNLRPYVRHYGDEETRLARSLRLKRIEVEAWNTDFWTKHNKRFYEEKEDFIRLHKESGTSEVSADQMSHFYKAFLDKNWRIHIMYNISWYLKNFDILTLAAAVQLQRLLALAKRRS
# Key:
# Assay in all cases: MAPPIT interaction score (arbitrary units); higher = stronger binary interaction signal, active = hit call of the paper
# Tim17b2 = conditions: MAPPIT configuration: N-C
# Tsp74F = conditions: MAPPIT configuration: N-C; pair source set: screen_3
# Usp16-45 = conditions: MAPPIT configuration: N-N; pair source set: Curagen_low_conf
# U4-U6-60K = conditions: MAPPIT configuration: N-N; pair source set: DPIM
# Vps24 = conditions: MAPPIT configuration: N-N; pair source set: Curagen_high_conf
# Tm1 = conditions: MAPPIT configuration: N-N; pair source set: Curagen_high_conf
# Uba5 = conditions: pair source set: RRS
# Tsp96F = conditions: MAPPIT configuration: N-C; pair source set: screen_3
# ninaD = conditions: MAPPIT configuration: N-C; pair source set: screen_3
# Tom20 = conditions: MAPPIT configuration: N-N; pair source set: DPIM
# Trxr1 = conditions: MAPPIT configuration: N-N; pair source set: Finley_Y2H
# TwdlW = conditions: MAPPIT configuration: N-N; pair source set: Lit-BS-16
# Vha13 = conditions: MAPPIT configuration: N-C; pair source set: screen_4
# Traf-like = conditions: MAPPIT configuration: N-N; pair source set: Curagen_low_conf
# Uba4 = conditions: MAPPIT configuration: N-N; pair source set: Curagen_high_conf
# 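Note: HEK293T cells with Epo stimulation, STAT-responsive firefly luciferase reporter, fold induction versus unstimulated cells divided by the larger fold induction of two negative controls lacking either bait or prey.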
binder,measurement,setting,value
B1,MAPPIT interaction score,Tim17b2; pair source set: screen_4,-0.125
B2,MAPPIT interaction score,Tsp74F,-0.232
B3,MAPPIT interaction score,Usp16-45,1.38
B4,MAPPIT interaction score,U4-U6-60K,0.24
B5,MAPPIT interaction score,Vps24,0.054
B6,MAPPIT interaction score,Tm1,0.314
B7,MAPPIT interaction score,Uba5; MAPPIT configuration: N-C,-0.924
same,MAPPIT interaction score,Uba5; MAPPIT configuration: N-N,-0.283
B8,MAPPIT interaction score,Tsp96F,-0.524
same,MAPPIT interaction score,ninaD,0.243
B9,MAPPIT interaction score,Tom20,0.109
B10,MAPPIT interaction score,Trxr1,-0.0261
B11,MAPPIT interaction score,TwdlW,-0.331
B12,MAPPIT interaction score,Tim17b2; pair source set: screen_3,-0.183
B13,MAPPIT interaction score,Vha13,1.21
B14,MAPPIT interaction score,Traf-like,-0.422
B15,MAPPIT interaction score,Uba4,2.52 (active)
